Compound activity as filed in PubChem BioAssay.
Shown are actives, neighbours in structure and some others; about 4.8% of the full set was active somewhere.
Beta cell apopt – inhibitors of cytokine-induced beta cell apoptosis, primary screen, luminescence; INS-1E cytokine-induced death, ATP luminescence, 48 h; percent of positive-control rescue, neutral wells zero; protection from apoptosis, % (concentration not given with the values); 300,000 tested, 0.8% active;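 active = Every replicate reaches about 75%, or at least half do and their mean reaches it too, limit read from the data; inconclusive = At least half of replicates reach the limit but their mean does not; inactive = Under half of replicates reach the limit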;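 note: higher means more ATP so stronger rescue from cytokine killing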
CSC inhib – cancer stem cell viability inhibitors, primary screen, luminescence; cancer stem cell-like cells viability; inhibition, % at 7.5 µM; 300,000 tested, 1.1% active; AID 2717, 2010; in the data active = inhibition above about 75%; inconclusive = no clear call, values can overlap the other calls; tested in HMLE shEcad cells
MPTP inh – mitochondrial permeability transition pore inhibitors, primary screen, biochemical, isolated mouse mitochondria, absorbance. inhibition, % at 10 µM. AID 602449, 2012. 360,000 tested, 1.4% active. Ca2+ swelling absorbance, 30 min;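 active = inhibition of 50% or more, scaled per plate between neutral and stimulator controls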
Calb FLC – C. albicans growth inhibition with fluconazole, primary screen, CaCi-2 strain, Alamar Blue fluorescence. C. albicans CaCi-2 (fluconazole-resistant clinical isolate) + fluconazole, 48 h. growth inhibition, % (no concentration beside the values). 300,000 tested, 0.57% active;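 active = growth inhibition above about 58% in most replicates, limit read from the data, passing the limit was not always enough; inconclusive = exactly half the replicates above a set limit; inactive = most replicates below a set limit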;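 note: all wells also contain fluconazole at 8 µg/ml as a sub-toxic cotreatment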
Mdm2-MdmX inh – inhibitors of human Mdm2-MdmX association, primary screen, cell-based, luminescence, split luciferase, SaOS-2, uHTS; inhibition, % at 8 µM; SaOS-2 split-luciferase Mdm2/MdmX complementation; Protein Mdm4 (Homo sapiens) + E3 ubiquitin-protein ligase Mdm2 (Homo sapiens), …; 330,000 tested, 3% active;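 active = inhibition of at least 50% at 8 µM in the primary screen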
Rh123 counter – fluorescence retest of MPTP screen hits in isolated mitochondria, single concentration | inhibition, % at 10 µM | 5,000 tested, 78% active | membrane potential, Rhodamine 123 fluorescence | AID 624504, 2012 | shares compounds with MPTP inh; in the data active = inhibition above about 22%
MPTP abs DR – mitochondrial permeability transition pore inhibitors, dose response, biochemical, absorbance, uHTS hits. 780 tested, 58% active. shares compounds with MPTP inh. isolated mitochondria swelling. IC50, µM; in the data active = IC50 below about 20 µM
MPTP cs DR – fluorescent counter-screen in isolated mitochondria, dose response, counter-screen for MPTP inhibitor project, biochemical, fluorescence, uHTS hits; isolated mitochondria counterscreen, fluorescence read-out; AID 651564, 2012; 780 tested, 49% active; IC50, µM; shares compounds with MPTP inh; in the data active = IC50 below about 80 µM
Of the large screens only hits and unclear results are named; the others gave an inactive call (follow-up assays come after a bar, where shown); ! = not confirmed by another sample.

NC(N)=Nc1ccc(C=C2C=Cc3ccccc32)cc1	MPTP inh 58.2 (no result: Beta cell apopt, CSC inhib, Calb FLC, Mdm2-MdmX inh) | Rh123 counter inactive | MPTP abs DR 3.68 | MPTP cs DR 31.3
O=C(NCc1cccc(C(F)(F)F)c1)c1[nH]c(C(F)(F)F)nc1-c1ccccc1	MPTP inh 51 (no result: Beta cell apopt, CSC inhib, Calb FLC, Mdm2-MdmX inh) | Rh123 counter 99
COc1ccc(/C=N/N(C)C2=NS(=O)(=O)c3ccccc32)cc1	none
O=C(Nc1ccccc1Cl)c1cc(C2CCCCN2C(=O)c2ccccc2)on1 (stereo not given)	none (no result: Beta cell apopt, CSC inhib, Calb FLC, Mdm2-MdmX inh)
CCN(CC)C(=O)CSc1nc2ccccc2c(=O)[nH]1	MPTP inh 66 | Rh123 counter inactive | MPTP abs DR inactive | MPTP cs DR inactive
COc1ccccc1CNC(=O)C1CCCN1S(=O)(=O)c1ccc2c(c1)C(C)(C)C(=O)N2C (stereo not given)	none (no result: Beta cell apopt, CSC inhib, Calb FLC, Mdm2-MdmX inh)
NCCOc1ccc(C23CC4CC(CC(C4)C2)C3)cc1	MPTP inh 76 | Rh123 counter inactive
Cc1cc(OC(=O)c2c(C)cc(OC(=O)c3c(C)cc(O)cc3O)cc2O)cc(O)c1C(=O)O	MPTP inh 72 | Rh123 counter 67
Cc1cc(C)nc(SCC(=O)Nc2ccnc3ccccc23)n1	Beta cell apopt 101.6, MPTP inh 96.8 | Rh123 counter 98.3
CSCCC(NC(N)=O)C(=O)Nc1ccc(F)c(Cl)c1 (stereo not given)	MPTP inh 64 | Rh123 counter 80
CCCCc1ccc(-n2nnnc2SCC(=O)Nc2cc(OC)c([N+](=O)[O-])cc2C)cc1	MPTP inh 63.6 | Rh123 counter 53.5
CCCCn1nnnc1C(c1cc2ccccc2o1)N(CCC#N)Cc1ccccc1 (stereo not given)	none (no result: Beta cell apopt, CSC inhib, Calb FLC, Mdm2-MdmX inh)
CCc1ccc(OCC(=O)Nc2ccc(-c3cc4ccccc4oc3=O)c(OC)c2)cc1	MPTP inh 101 | Rh123 counter 97
Cc1cc(NC(=O)Nc2cccc(C(F)(F)F)c2)n(C)n1	MPTP inh 72 | Rh123 counter 77
COc1ccccc1NS(=O)(=O)c1cc(NC(=S)Nc2cc(C)cc(C)c2)ccc1Cl	MPTP inh 97.4 | Rh123 counter 94.3
CC1(C)CC(=O)C=C(Nc2ccc(C(=O)O)c(O)c2)C1	none
NC(Cc1ccc(Cl)cc1)c1csc(Nc2ccc(-c3ccccc3)nn2)n1 (stereo not given)	none (no result: Beta cell apopt, CSC inhib, Calb FLC, Mdm2-MdmX inh)
CCOC(=O)N1CCN(C(=O)C[C@@H]2C[C@@]3(C(=O)OC)CC(C)(C)CC=C3N(Cc3ccc4c(c3)OCO4)C2=O)CC1	none (no result: Beta cell apopt, CSC inhib, Calb FLC, Mdm2-MdmX inh)
CN(C1CCCCC1)S(=O)(=O)c1cc2c(cc1Cl)NC(=O)CO2	none
O=C(Nc1ccccc1Cl)c1cc(C2CCCCN2S(=O)(=O)c2ccc(F)cc2F)on1 (stereo not given)	none (no result: Beta cell apopt, CSC inhib, Calb FLC, Mdm2-MdmX inh)
OC(c1cccc(Cl)c1)c1ncc(-c2ccc(Oc3ccccc3)cc2)[nH]1 (stereo not given)	none (no result: Beta cell apopt, CSC inhib, Calb FLC, Mdm2-MdmX inh)
O=C(CN1C(=O)NC2(CCCc3ccccc32)C1=O)c1ccc(F)c(F)c1 (stereo not given)	none (no result: Calb FLC)
COc1ccc(NC(=O)N2CCCC(c3nc(-c4ccc(OC)cc4)no3)C2)cc1 (stereo not given)	none
Fc1cc(F)c(C2SCCN2C(=S)Nc2cccc(C(F)(F)F)c2)c(F)c1 (stereo not given)	MPTP inh 74 | Rh123 counter 93
COc1ccc2nc(NC(=O)C3CC(=O)N(c4ccc5c(c4)OCCO5)C3)sc2c1 (stereo not given)	none (no result: Beta cell apopt, CSC inhib, Calb FLC)
CC(C)(C)Nc1nc2nonc2nc1NC(C)(C)C	MPTP inh 93 | Rh123 counter 99
CN(C)C1=NCCN1CCc1ccccc1	none (no result: Calb FLC)
CC(C)(C)c1ccc(OCc2ccc(C(=O)N/N=C/c3ccc(O)c(O)c3)cc2)cc1	Beta cell apopt 95, CSC inhib 89, MPTP inh 85, Calb FLC 63 | Rh123 counter inactive
CN(C)CCNC(=O)Nc1ccc(Cl)c(Cl)c1	MPTP inh 71.0 | Rh123 counter 94.3
Cc1cc(Nc2ccccc2)n(-c2ccccc2)n1	none
Cn1c2c(c(=O)n(C)c1=O)CN(Cc1ccccc1)CN2	none (no result: Beta cell apopt, CSC inhib, Calb FLC, Mdm2-MdmX inh)
S=C(NCc1ccncc1)Nc1ccccc1	none
CN(C)CCNS(=O)(=O)c1ccc(N2CCN(c3ccc(F)cc3)CC2)c([N+](=O)[O-])c1	MPTP inh 50 | Rh123 counter inactive | MPTP abs DR 7.1 | MPTP cs DR 20
Cc1ccccc1Cn1c(C)nc2ccccc21	MPTP inh 101 (no result: Beta cell apopt) | Rh123 counter 89
CCOc1ccc(NC(=S)NNC(=S)Nc2cccc(C(F)(F)F)c2)cc1	MPTP inh 80 | Rh123 counter 57
Cc1ccc2c(c1)N(C(=O)CCC(=O)NCCCN1CCN(C)CC1)CCO2	none (no result: CSC inhib)
S=c1cnc2ccccc2[nH]1	none
CC1(C)C(=O)Nc2ccccc2N1C(=O)COc1cc(Cl)ccc1Cl	none (no result: Calb FLC)
C=CCNC(=O)C1CCN(S(=O)(=O)c2cccs2)CC1	none (no result: Beta cell apopt)
CCOc1cc(OCC)cc(C(=O)NC(=S)Nc2cccc(C(F)(F)F)c2)c1	none
C(=C\c1ccccc1)/CN1CCN(c2ncnc3c2oc2ccccc23)CC1	MPTP inh 95, Calb FLC 92 | Rh123 counter 94
c1ccc(CN2CCC3(CC2)Nc2ccccc2S3)cc1	none
COc1ccc(CCNc2nc(C)nc3c2oc2ccccc23)cc1OC	MPTP inh 71.1 | Rh123 counter 91.2
Fc1ccc(C2c3cccn3CCN2C(=S)Nc2cccc(Br)c2)cc1 (stereo not given)	MPTP inh 90 | Rh123 counter 66
CC(C)C[C@@H]1CC2=C(C(=O)OC(C)(C)O2)[C@H](CCc2ccccc2)O1	none (no result: Beta cell apopt, CSC inhib, Calb FLC, Mdm2-MdmX inh)
CCc1ccc(C2CC3C(CN2S(=O)(=O)c2ccc(C)cc2)C(=O)CC(c2ccc(CC)cc2)N3S(=O)(=O)c2ccc(C)cc2)cc1 (stereo not given)	none (no result: Beta cell apopt, CSC inhib, Calb FLC, Mdm2-MdmX inh)
COc1ccc(NS(=O)(=O)c2cccc(NC(=O)CCS(=O)(=O)c3ccccc3)c2)cc1	MPTP inh 55.4 (no result: CSC inhib) | Rh123 counter inactive | MPTP abs DR inactive | MPTP cs DR 57.4
N#CC(=C1C=C(Br)C(=NO)C=C1Cl)c1ccc(Cl)cc1	MPTP inh 83.2 (no result: Beta cell apopt, CSC inhib, Calb FLC, Mdm2-MdmX inh) | Rh123 counter 85.3
NC(c1csc(NC(=O)c2cccc(OC(F)(F)F)c2)n1)c1ccccc1Cl (stereo not given)	none (no result: Beta cell apopt, CSC inhib, Calb FLC, Mdm2-MdmX inh)
N#CCc1ccc(NS(=O)(=O)c2ccc(C3CCCCC3)cc2)cc1	MPTP inh 82.0 (no result: Mdm2-MdmX inh) | Rh123 counter 95.5
COCCC1CCCCN1C(=O)c1cc(COc2ccc(-n3cncn3)cc2)on1 (stereo not given)	Beta cell apopt 87, MPTP inh 92 | Rh123 counter 100
Cc1ccc(-c2nc3cccnc3o2)cc1NC(=O)COc1ccc(C(C)(C)C)cc1	MPTP inh 85.2 | Rh123 counter 22.8
O[C@@H]1C[C@H](c2ccc(Cl)cc2)N(Cc2cccs2)C[C@H]1n1cc(C2CC2)nn1	none (no result: Beta cell apopt, CSC inhib, Calb FLC, Mdm2-MdmX inh)
C=C1C(=O)O[C@H]2C[C@H]1[C@@H](OC(C)=O)C/C(C)=C/CC/C(C)=C\CC[C@]2(C)O	none (no result: Beta cell apopt, CSC inhib, Calb FLC, Mdm2-MdmX inh)
COc1ccc(NC(=O)CCc2nnc3ccc(N4CCC(C)CC4)nn23)cc1OC	none
